# miR122 inh – inhibitors of miR-122 in Huh7 cells; Huh7 miR-122 Renilla luciferase sensor, 48 h; neutral wells = 0, positive control = 100; activation (reporter increase), % at 12.5 µM; hit rate 0.3% among 340,000; AID 602342;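 active means mean replicate activation score at least 90 and every replicate individually at or above 90; inconclusive means only one of the two criteria met; inactive means neither criterion met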;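 further: higher luciferase means less miR-122 activity so hits act as miR-122 inhibitors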
# C2C12 statin – protects C2C12 myotubes from simvastatin toxicity; hit rate 0.78% among 330,000; rescue of ATP level, % at 7.49 µM; ATP luminescence, 48 h; scaled: DMSO 0, geranylgeraniol control 100; AID 602340;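 active means mean ATP rescue above about 67%, or every replicate alone reaching that limit, limit read from the data, passing the limit was not always enough; inconclusive means no clear call, values can overlap the other calls; inactive means mean under the limit and some replicate under it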;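 further: myotubes were challenged with 10 µM simvastatin during compound exposure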
# PAX8 inh HTS – lowers PAX8-driven luciferase in RMG-I cells; inhibition, % at 12.6 µM; AID 652154; hit rate 1.2% among 360,000; RMG-I TPO-luciferase reporter, SteadyGlo, 24 h;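 active means mean replicate inhibition at least 60% with every replicate also reaching 60%; inconclusive means only one of the two criteria is met; inactive means mean below 60% and not all replicates reaching 60%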;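 further: luciferase light reporting Pax8 driven TPO promoter activity; plate controls were median of neutral control wells for no effect and mitoxantrone controls for full effect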
# EWS-Fli block – inhibitors of EWS/Fli oncoprotein transcriptional activity; inhibition, % at 12.6 µM; hit rate 0.67% among 350,000; A673 NR0B1-luciferase reporter, viability-normalised; AID 651661;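 active means mean inhibition of at least 50% after viability correction, with every replicate also passing that limit; inconclusive means mean reaches 50% but only one of two replicates passes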;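 further: firefly luciferase signal divided by Alamar Blue viability fluorescence both relative to DMSO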
# Env fusion inh – inhibitors of HIV Env-mediated cell fusion; hit rate 1.1% among 360,000; HeLa-JRFL Env/CEM21 cell fusion, luciferase; inhibition, % at 12.3 µM;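 active means mean replicate inhibition score of at least 50 and every replicate individually at or above 50; inconclusive means only one of the two criteria met; inactive means mean below 50 and not all replicates reaching 50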;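 further: 0% = plate neutral controls and 100% = maraviroc near 300 nM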
# INS-1E GSIS act – GLuc luminescence reporter in INS-1E cells, primary screen for activators of glucose-dependent secretion of insulin; INS-1E GLuc reporter insulin secretion, 2-3 h; activation, % at 16.6 µM; hit rate 0.61% among 370,000;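 active means lowest replicate activation of at least 40%, so every replicate reaches that level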;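 further: 0% = median of neutral control wells and 100% = median of IBMX positive control wells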
# An asterisk follows results filed as active; ? = inconclusive; nt = no result given; ! = not active in a repeat; [ ] = dose if it differs, or a comment. Rows were chosen to be rich in hits. Some 3.1% of all compounds tested hit in one or more screens of this group.
SMILES,miR122 inh,C2C12 statin,PAX8 inh HTS,EWS-Fli block,Env fusion inh,INS-1E GSIS act
C[C@@H]1CCCCO[C@@H](CN(C)Cc2ccc3c(c2)OCO3)[C@@H](C)CN([C@H](C)CO)C(=O)c2cc(NC(=O)Nc3ccc(C(F)(F)F)cc3)ccc2O1,-1[16.7 µM],nt,35,-6,5[16.7 µM],-18
CS(=O)(=O)c1ccc(Cl)c(NC(=O)CN2CCCC2c2ccc3c(c2)OCCCO3)c1 (configuration not stated),5,15,2,6,61*,nt
Cc1ccc(NC(=O)C2CCC2)cc1S(=O)(=O)N1CCCCCC1,-5,9,18,10,-15,-4
C[C@H]1CN([C@@H](C)CO)C(=O)c2cccc(NC(=O)c3ccncc3)c2O[C@@H]1CN(C)C(=O)Nc1cccc2ccccc12,12[16.7 µM],-5,11,4,66*[16.7 µM],24
C[C@H]1CCCCO[C@H](CN(C)Cc2ccc(C(F)(F)F)cc2)[C@@H](C)CN([C@@H](C)CO)C(=O)c2cc(NS(=O)(=O)c3cccs3)ccc2O1,-4[16.7 µM],64,81*,3,19[16.7 µM],-28
C[C@@H]1CN([C@@H](C)CO)C(=O)Cc2cc(NS(=O)(=O)c3ccccc3)ccc2O[C@@H]1CN(C)Cc1ccc(Cl)c(Cl)c1,3[16.7 µM],-3,31,9,13[16.7 µM],-6
CCC(=O)Nc1ccc2c(c1)OC[C@H](C)N(CC1CCCCC1)C[C@@H](C)[C@@H](OC)CN(C)C2=O,16[16.7 µM],4,-5,4,4[16.7 µM],-3
C[C@@H]1CCCCO[C@H](CN(C)Cc2ccc(C(F)(F)F)cc2)[C@H](C)CN([C@@H](C)CO)C(=O)c2cc(NC(=O)c3ccncc3)ccc2O1,-6[16.7 µM],76*,3,5,4[16.7 µM],-9
Cc1ccc(/C=C2/CNC/C(=C/c3ccc(C)cc3)C2=O)cc1,3,15,31,53*,66*,9
C[C@@H](NC(=O)[C@H]1[C@H](CO)[C@H]2Cn3c(cccc3=O)[C@H]2N1CC1CCCCC1)c1ccccc1,nt,nt,nt,nt,nt,1
O=C(CC1c2ccccc2Oc2ccccc21)Nc1ccccc1C(F)(F)F,nt,nt,nt,nt,nt,102*
Cc1cc(NC(=O)c2ccc(NC(=O)C3CC3)cc2)no1,nt,nt,-19,-19,2,8
Cc1ccc(C)c(-n2cc(CNCCCn3cccn3)c(-c3ccccc3)n2)c1,-6,-23,15,22,69*,-12
C[C@@H]1CN([C@H](C)CO)C(=O)c2cccc(NS(=O)(=O)c3cn(C)cn3)c2O[C@@H]1CN(C)C(=O)Nc1ccccc1,-6[16.7 µM],nt,nt,-6,4[16.7 µM],24
CCCCCCCOC(=O)C1=C(C)Nc2ncnn2C1c1cccs1 (configuration not stated),-8,-4,24,nt,17,nt
C=CCc1ccccc1Oc1cc(OC)nc(N)n1,-1,8,-3,-1,-19,63*
CN(C)C(=O)c1cccc(-c2ccc([C@@H]3[C@@H](C#N)N(C(=O)C4CC4)[C@@H]3CO)cc2)c1,nt,-6,-12,-1,nt,-2
CCCCN1C(=O)C(CC(=O)NCC)SC1=Nc1ccccc1 (configuration not stated),-6,159*,nt,nt,-20,8
CCCCCCCCCCOC(=O)Cn1c(COc2ccccc2)[n+](C)c2ccccc21,nt,-112,71*,29,44,127*
CC(=O)c1c[nH]c(C(=O)NCC2CCCO2)c1 (configuration not stated),-5,-2,nt,nt,-35,nt
COC(=O)c1[nH]c2ccc(C)cc2c1NC(=O)CN1CCN(C(=O)c2ccccc2)CC1,-6,96*,nt,nt,-39,nt
O=C1CSC(=Nc2ccccc2)N1,-1,95*,nt,nt,nt,nt
CNC(=O)c1nc(C)c(C2(C)CC(c3ccccc3)=NO2)s1 (configuration not stated),3,7,-1,-8,-22,2
CS(=O)(=O)NNC(=O)C1Cc2c(ccc3ccccc23)O1 (configuration not stated),11,-6,20,1,-7,15
CCc1nn(C(C)C(=O)N2CC(C)CC(C)C2)c(=O)c2cc3occc3n12 (configuration not stated),-6,14,-3,nt,-11,6
SMILES,miR122 inh,C2C12 statin,PAX8 inh HTS,EWS-Fli block,Env fusion inh,INS-1E GSIS act
Cc1cc(C)cc(C(=O)N2CCN(Cc3ccc4c(c3)OCO4)CC2)c1,0,15,-30,-16,-42,7
COc1ccc(CN(C)C[C@H]2OCCCC[C@@H](C)Oc3ccc(NC(=O)Nc4ccc(C(F)(F)F)cc4)cc3C(=O)N([C@H](C)CO)C[C@H]2C)cc1,-23[16.7 µM],-83,41,56*,6[16.7 µM],-9
C[C@@H]1CN([C@H](C)CO)C(=O)c2cccc(NS(=O)(=O)c3ccc(F)cc3)c2O[C@H]1CN(C)Cc1ccc(C(F)(F)F)cc1,66[16.7 µM],48,4,11,39[16.7 µM],-11
C[C@@H]1CN([C@@H](C)CO)C(=O)Cc2cc(NC(=O)CCCCCC(=O)Nc3ccccc3N)ccc2O[C@@H]1CN(C)Cc1ccc(Cl)c(Cl)c1,-13[16.7 µM],37,70*,44,13[16.7 µM],-1
CCCCNc1c([N+](=O)[O-])ncn1C,0,nt,-7,-7,-8,-4
C=CCNC(=S)N/N=C/c1ccc(-c2cc(Cl)ccc2Cl)o1,nt,19,nt,nt,nt,124*
Cn1cccc1-c1cc(C(=O)N/N=C/c2cc(Br)ccc2O)[nH]n1,-1,-4,74*,4,-3,-5
CCN1CCN(Cc2ccc(NC(=O)c3cc(NC(=O)c4cc5cccc(OC)c5o4)cc(OC)c3)cc2C(F)(F)F)CC1,-31,-24,90*!,53*!,23,12
Cc1cccc(C)c1N(CC(O)Cn1c2ccccc2c2ccccc21)S(C)(=O)=O (configuration not stated),2,-15,nt,nt,84*,nt
C[C@H]1CCCCO[C@@H](CN(C)C(=O)CCCN(C)C)[C@@H](C)CN([C@@H](C)CO)C(=O)c2cc(NS(=O)(=O)c3ccccc3)ccc2O1,1[16.7 µM],nt,15,-7,3[16.7 µM],15
CS(=O)(=O)c1ccc(C(=O)OCC(=O)NC(=O)C2COc3ccccc3O2)cc1[N+](=O)[O-] (configuration not stated),-7,2,14,5,-4,106*
CCCC12C(=O)C(C)(C(c3ccccc3)=C1c1ccccc1)C1C(=O)N(c3ccc(C)cc3)C(=O)C12 (configuration not stated),nt,nt,31,17,83*,5
N#Cc1c(N)n(-c2ccccc2)c(=O)c2cc([N+](=O)[O-])ccc12,-2,-7,-8,5,12,11
O=C(CC1c2ccccc2Oc2ccccc21)Nc1ccccc1F,1,nt,nt,nt,nt,-18
CCCCCCCCCCOC(=O)Cn1c(COc2ccccc2C)[n+](C)c2ccccc21,nt,-113,nt,nt,nt,139*
C[C@@H]1CN([C@H](C)CO)S(=O)(=O)c2ccc(C3=CCCCC3)cc2O[C@H]1CN(C)Cc1ccccc1F,nt,-37,nt,35,31[16.7 µM],-7
Cc1noc(/C=C/c2ccco2)c1S(=O)(=O)N1CCC(C(=O)NC(C)c2ccccc2)CC1 (configuration not stated),nt,-22,94*,5,-5,11
O=C(Nc1ccc(NC(=O)c2ccc([N+](=O)[O-])o2)cc1Cl)c1ccco1,3,nt,33,-48,-37,-5

# Source: PubChem (Broad Institute)
